The results in this text go back to PubChem BioAssay (Tox21).

Where “and” joins values, the source holds several entries; their conditions need not be identical. Equal values may be shown once. Results filed as inconclusive are left out. Entries that show only a call come without a potency. More than one record can exist for a structure, and the calls need not agree. Calls of active or inactive are those of the source. Calls follow the shape of the dose curve; as a rule, active = well fitted activation curve with a large enough effect in the repeat runs; inconclusive = weak or mixed curves; inactive = flat fitted curve, though single readings scatter.
Potency is read from the fitted curve at half-maximal effect.

A short description of the experiment: A CellTox Green Cytotoxicity Assay to monitor cytotoxicity in HepG2 cells - 40 hour (AID 1224879). Also: nearly all actives have a fitted effect of over 40% in size. The settings on record: CellTox Green fluorescence; series mostly up to 76.8 µM; cytotoxicity increase: at the top concentration. From the text: National Center for Advancing Translational Sciences [NCATS]
NIH Chemical Genomics Center [NCGC]
U.S. Environmental Protection Agency [EPA]
National Institutes of Environmental Health Sciences [NIEHS]
National Toxicology Program [NTP]
Cell-based models are critical for drug discovery. Determining the natural cytotoxic effects resulting from test compounds is an essential research activity. A CellTox Green Cytotoxicity Assay to monitor cytotoxicity in real time of continues cell culture during 40 hours of the compound treatment was used to screen Tox21 10K library compounds in HepG2 cells. CellTox Green Cytotoxicity Assay is a nonlytic, homogeneous, biofluorescent method to measure cytotoxicity in cell culture after experimental manipulation. The assay system uses a proprietary asymmetric cyanine dye that is excluded from viable cells but preferentially stains the dead cell's DNA. […] Viable cells produce no appreciable increases in fluorescence. Therefore, the fluorescence signal produced by the binding interaction with dead cell DNA is proportional to cytotoxicity.
The mixture of HepG2 cell suspension and reagents were dispensed at 600cells/6 ul/well in 1536-well tissue culture treated black solid bottom plates using a Multidrop dispenser. After the assay plates were incubated at a 37 C/5% CO2 incubator for 5 hours, 23 nL of compounds dissolved in DMSO, positive and negative controls was transferred to the assay plate by a pintool work station. The plates were incubated at 37 C for 40 hours. The fluorescence intensity were measured at 0h, 8h, 16h, 24h, 32h and 40h time points using ViewLux plate reader during compound treatment.
For the molecule `C/C=C/C(=O)N(CC)c1ccccc1C`, the Potency result is “inactive”.

For the molecule `C=C[C@H]1CN2CC[C@H]1C[C@@H]2[C@@H](O)c1ccnc2ccc(OC)cc12`, the Potency result was “inactive”.

As for `CC(C)=CCO`, the Potency entry is “inactive”.

Consider `CCC/C=C/C=O`, for which the Potency entry is “inactive”.

Take `CCOC(=O)C(C)Oc1ccc(Oc2cnc3cc(Cl)ccc3n2)cc1` (stereo not given): the Potency entry was “inactive”.

Consider `CCCCCCCCCCCCO`, for which the “cytotoxicity increase” value was 14.8% (inactive).

As to `C[C@]12CC[C@@H]3c4ccc(O)cc4CC[C@H]3[C@@H]1CC[C@@H]2O`, the Potency is 34.6 µM (active).

For `C1CN(SSN2CCOCC2)CCO1`, the “cytotoxicity increase” value is -4.38% (inactive).

`C[N+](C)(C)CCO`: the Potency entry was “inactive”.

As for `CCC(=O)O[C@H]1[C@H](O[C@@H]2[C@@H](C)[C@H](O[C@H]3C[C@@](C)(OC)[C@@H](O)[C@H](C)O3)[C@@H](C)C(=O)O[C@H](CC)[C@@](C)(O)[C@H](O)[C@@H](C)C(=O)[C@H](C)C[C@@]2(C)O)O[C@H](C)C[C@@H]1N(C)C`, the “cytotoxicity increase” value was -1.01% [at 35.3 µM] (inactive).

Consider `CC1(C)NC(=O)N(c2ccc([N+](=O)[O-])c(C(F)(F)F)c2)C1=O`, for which the Potency result is “inactive”.

`O=C(CCCN1CCC(O)(c2ccc(Cl)cc2)CC1)c1ccc(F)cc1`: the Potency was 24.5 µM (active) and 26.8 µM (active).

Regarding `[O-]/[N+](=N\O)c1ccccc1`, the Potency entry is “inactive”.

As for `CCCCCC=O`, the “cytotoxicity increase” value is 1.44% (inactive).

Consider `O=C1OC2(c3ccccc31)c1cc(I)c(O)c(I)c1Oc1c2cc(I)c(O)c1I`, for which the Potency was 13.3 µM (active) [middle of 4 runs].

Consider `C=C1C[C@H]2[C@@H]3C=C(C)C4=CC(=O)CC[C@]4(C)[C@H]3CC[C@]2(C)[C@@]1(OC(C)=O)C(C)=O`, for which the Potency result is “inactive”.

`O=Cc1ccccc1C=O`: the Potency was 21.9 µM (active) and inactive.

For the molecule `COc1ccc2nc(N)sc2c1`, the Potency result is “inactive”.

Turning to `O=[Se](O)O`, the cytotoxicity increase is 15.7% [at 15.8 µM] (inactive) and the Potency is 24.6 µM (active).

Turning to `COC(=O)CC(=O)OC`, the Potency result was “inactive”.

Take `CC1(C)O[C@@H]2C[C@H]3[C@@H]4C[C@H](F)C5=CC(=O)C=C[C@]5(C)[C@@]4(F)[C@@H](O)C[C@]3(C)[C@]2(C(=O)CO)O1`: the Potency entry was “inactive”.

Regarding `Nc1cc(Cl)c(N)c(Cl)c1`, the “cytotoxicity increase” value is 5.11% (inactive).

Consider `CCCOCCO`, for which the Potency result was “inactive”.

For the molecule `IC(I)I`, the “cytotoxicity increase” value was 6.6% (inactive).

For the molecule `CCC(Cc1c(I)cc(I)c(N)c1I)C(=O)O` (stereo not given), the Potency result is “inactive”.

As for `COC(=O)C(C)Oc1ccc(Oc2ncc(C(F)(F)F)cc2Cl)cc1` (stereo not given), the Potency result is “inactive”.

As to `NCCN`, the Potency entry is “inactive”.

With `CC1=CC(C)(C)Nc2ccccc21`, the Potency entry was “inactive”.

Regarding `CCCCCCC(C)O` (stereo not given), the Potency result was “inactive”.

On to `Nc1ccc2c(O)cc(S(=O)(=O)O)cc2c1`, for which the Potency result is “inactive”.

Regarding `C=C[C@H]1CN2CC[C@H]1C[C@H]2[C@H](O)c1ccnc2ccc(OC)cc12`, the “cytotoxicity increase” value was 28.9% [at 35.3 µM] (inactive).

As to `O=C(O)CCCC(=O)O`, the Potency entry was “inactive”.

On to `ClC/C=C/CCl`, for which the Potency result is “inactive”.

In the case of `[Na+]`, the “cytotoxicity increase” value was -1.83% (inactive).

With `CC(=O)Oc1c(C)c(C)c2c(c1C)CC[C@@](C)(CCC[C@H](C)CCC[C@H](C)CCCC(C)C)O2`, the Potency result was “inactive”.

Turning to `CN1CCOCC1`, the Potency entry was “inactive”.

Take `C=CCNCC=C`: the Potency result is “inactive”.

For the molecule `CCCCCC1C(=O)CCC1CC(=O)OC` (stereo not given), the “cytotoxicity increase” value was 0.589% (inactive).

On to `CC(=O)[C@H]1CC[C@H]2[C@@H]3CC=C4C[C@@H](O)CC[C@]4(C)[C@H]3CC[C@]12C`, for which the Potency entry was “inactive”.
